# Experimental data reported in PubChem BioAssay (NCATS).
# Records with an inconclusive call do not appear. Activity calls are given as the source filed them. The call rests on the fitted dose curve; in most records, active means well fitted cell-killing curve with a large enough effect; inconclusive means small, poorly fitted or top-dose-only effect, or effect the other way; inactive means no such curve, though single readings can be large or run the other way.
# Experiment: Viability qHTS for spleen associated tyrosine kinase inhibitor (SYKi) drug resistant MV4-11 cells (AID 1963824); further: nearly all actives have a fitted effect of over 35% in size
# Conditions: SYKi-resistant MV4-11 viability, CellTiter-Glo, 72 h; series mostly up to 45 µM; viability, % of control: at the top concentration
# Procedure, shortened: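 SYK-inhibitor-resistant MV4-11 AML cells were seeded at 500 per well onto compound and cultured 72 hours (37 °C, 5% CO2). CellTiter-Glo was then added, and after 10 min at room temperature, luminescence gave viability.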
# Potency means the concentration at half of the fitted maximal effect.
Structure (SMILES),Potency,"viability, % of control"
CC(=O)O[C@@H]1CC[C@@]2(C)C(CC[C@]3(C)C2[C@H](O)C=C2[C@H]4[C@@H](C)[C@H](C)CC[C@]4(C)CC[C@]23C)[C@@]1(C)C(=O)O (stereo not given in full),7.09 µM (active),–
NCCCNc1ccc(Nc2nccc(Nc3cc(C4CC4)[nH]n3)n2)cc1,0.164 µM (active),–
Cc1cc2cc(Oc3ccnc(Nc4cccc(CS(=O)(=O)NCCN(C)C)c4)n3)ccc2[nH]1,1.86 µM (active),–
CCC(C)C(=O)Oc1cc(C)ccc1C1(COC(=O)C(C)C)CO1 (stereo not given),2.02 µM (active),–
CC(=O)N[C@@H](CC(=O)O)C(=O)N[C@@H](CCC(=O)O)C(=O)N[C@H](C(=O)N[C@@H](CC(=O)O)C(=O)Nc1ccc2c(C)cc(=O)oc2c1)C(C)C,6.51 µM (active),–
Nc1nc2c(c(=O)[nH]1)N1CN(c3ccc(C(=O)N[C@@H](CCC(=O)O)C(=O)O)cc3)CC1CN2 (stereo not given in full),0.833 µM (active),–
COc1ccc(Cl)cc1NC(=O)Nc1cc(C)nc2ccccc12,14.6 µM (active),–
CN1CCN(C2=Nc3ccccc3Nc3ccc(OS(=O)(=O)C(F)(F)F)cc32)CC1,20.6 µM (active),–
CCOc1ccc(-c2nc(-c3cccc4c3CCC4NCCO)no2)cc1OCC (stereo not given),13 µM (active),–
COc1cc2nc(N3CCC(N4CCCCC4)CC3)nc(NC3CCCCCC3)c2cc1OC,1.03 µM (active),–
COc1ccc(C(=O)OC2C3C=COC(OC4OC(CO)C(O)C(O)C4O)C3C3(CO)OC23)cc1OC (stereo not given),–,92% [at 17.3 µM] (inactive)
C=C[C@]1(C)C[C@H](O)[C@@H]2[C@H](OC(=O)[C@@H]2C)C1/C(C)=C/O[C@@H]1O[C@H](CO)[C@@H](O)[C@H](O)[C@H]1O (stereo not given in full),–,85.2% [at 17.3 µM] (inactive)
C[C@@H]1C[C@@H](O)[C@@]23CO[C@]2(CO)CCC[C@@H]3[C@@]12C[C@@H](c1ccoc1)OC2=O,–,88.1% (inactive)
O=C1CCCC2=C1C(c1ccncc1Br)N=C(Nc1nc3ccccc3o1)N2 (stereo not given),18.4 µM (active),–
C/C1=C\[C@@H](C)C[C@@H](C)[C@@H](Cc2cnco2)OC(=O)/C(C)=C/[C@@H](C)C[C@@H](C)[C@@H](Cc2cnco2)OC1=O,0.502 µM (active),–
Cc1cc(N=Nc2ccc(S(=O)(=O)Nc3ccccn3)cc2)c(N)cc1O,2.59 µM (active),–
CC(=O)OC[C@@]12C(=O)C[C@@H](C)[C@]3(C[C@@H](c4ccoc4)OC3=O)[C@H]1CC[C@H](OC(C)=O)[C@]21CO1,–,87.9% [at 17.3 µM] (inactive)
CC(=O)Nc1cccc(-c2csc(Nc3cc(C)ccn3)n2)c1,16.4 µM (active),–
COc1ccc2c(c1)C(c1ccc(F)cc1)=C(CN1CCCC1)CO2,20.9 µM (active),–
COc1cccc(CN(C(=O)CC(C)(C)C)C2CC(C(=O)N3CCNCC3)N(Cc3ccc4c(c3)OCO4)C2)c1 (stereo not given),16.4 µM (active),–

Structure (SMILES),Potency,"viability, % of control"
CC(C)C[C@@H]1NC(=O)[C@@H]2C[C@@]34C[C@@H]5[C@@]6(C)CCCC(C)(C)C6CC[C@@]5(C)N(c5ccccc53)[C@H]4N2C1=O (stereo not given in full),0.448 µM (active),–
O=C(CNC(=O)c1cccc(C(F)(F)F)c1)N[C@@H]1CCN(Cc2ccc(Cl)cc2)C1,23.1 µM (active),–
CC1CCC2C(C(=O)O)=CC3C(O)C(C)(C)CC123 (stereo not given),–,88.2% (inactive)
CCC1CC2C(C)=CC3CCCCC3C2(C)C2(OC(=O)C(C)(O)OC2=O)O1 (stereo not given),10.1 µM (active),–
CC[C@H](C)[C@@H]([C@@H](CC(=O)N1CCC[C@H]1[C@H](OC)[C@@H](C)C(=O)N[C@@H](Cc1ccccc1)c1nccs1)OC)N(C)C(=O)[C@@H](NC(=O)[C@H](C(C)C)N(C)C)C(C)C,–,0.887% (inactive)
COc1cc(OCc2cccc(-c3ccccc3)c2C)cc(OC)c1CN1CCCC[C@H]1C(=O)O,8.33 µM (active),–
C[C@@]12CC[C@@H]3[C@@](CC[C@H]4[C@@]3(C)CCC[C@@]4(C)C(=O)O)(CC1=O)C2,–,69.8% (inactive)
CC(C)CNC(=O)/C=C/CCCCc1ccc2c(c1)OCO2,–,100% (inactive)
C=C1C(=O)O[C@@H]2/C=C(/C)CC3C=C(C[C@H](OC(=O)/C(C)=C\C)[C@@H]12)C(=O)O3 (stereo not given in full),2.55 µM (active),–
O=C1NC(Cc2c[nH]c3ccccc23)C(=O)NC1Cc1c[nH]c2ccccc12 (stereo not given),–,79.4% (inactive)
CC(C)C(=O)OC[C@H]1O[C@H](O[C@H]2O[C@H](CO)[C@@H](O)[C@H](O)[C@H]2O)[C@H](O)[C@@H](O)[C@@H]1O,–,109% [at 17.3 µM] (inactive)
COc1ccc2c(c1O)OC(C)(C)c1c-2ccc2c1C(=O)N(c1ccc(C(=O)c3ccccc3)cc1)C2=O,–,76.1% (inactive)
CC1(C)CCC2(C(=O)OC3OCC(O)C(O)C3O)CCC3(C)C(=CCC4C5(C)CC(O)C(OC6OC(COC7OCC(O)C(O)C7O)C(O)C(O)C6O)C(C)(C)C5CCC43C)C2C1 (stereo not given),–,78.5% [at 9.25 µM] (inactive)
COc1cc(O[C@@H]2O[C@H](CO)[C@@H](O)[C@H](O)[C@H]2O)c(CCC(=O)OC[C@H]2O[C@@H](Oc3cc(OC)c(C4OC(=O)C(C)(O)C4O)cc3CCC(=O)O)[C@H](O)[C@@H](O)[C@@H]2O)cc1C1OC(=O)C(C)(O)C1O (stereo not given in full),–,81.1% [at 9.25 µM] (inactive)
CS(=O)(=O)c1ccc(-c2cn3ccccc3n2)cc1,–,75.9% (inactive)
COc1ccc(-c2ccc3c(N4CCOCC4C)nc(N4CCOCC4C)nc3n2)cc1CO (stereo not given),0.103 µM (active),–
C[C@H]1CC[C@@]2(OC1)O[C@H]1CC3C4CC[C@H]5C[C@@H](O)[C@H](O)C[C@]5(C)C4=CC(=O)[C@]3(C)[C@H]1[C@@H]2C (stereo not given in full),–,79.2% [at 17.3 µM] (inactive)
C/C=C1\[C@H](O[C@@H]2O[C@H](CO)[C@@H](O)[C@H](O)[C@H]2O)OC=C(C(=O)OC)[C@H]1CC(=O)OC[C@H]1O[C@@H](OCCc2ccc(O)cc2)[C@H](O)[C@@H](O)[C@@H]1O,–,81.4% [at 17.3 µM] (inactive)
COCC(=O)NC/C=C/c1ccc2ncnc(Nc3ccc(Oc4ccc(C)nc4)c(C)c3)c2c1,9.2 µM (active),–
O=C1OCc2cc3cccc(O[C@@H]4O[C@H](CO)[C@@H](O)[C@H](O)[C@H]4O)c3c(O)c21,–,104% (inactive)
